These results are taken from article PMC13494018.

The chains are these.
B1: design_601_c3fd07b4-2f34-4ad8-bd4e-2749faf628eb_2331_dldesign_0_cycle1_af2pred (protein)
chain: HMEEEAYKAKVEKAKAAMKEAADKLVSDPEAAKKQITQIAKDTAKELIATGTPAGKAAAQDALAEATAAKTELDKKAK
B2: design_602_0a1f3d3d-7d26-454b-9b34-ebe8ef9bc7d4_244_dldesign_0_cycle1_af2pred (protein)
chain: AAAEAAKAKVKAIAAKSYAKNPEAGQYITLALAFAKRGDLEEALASLDEAEKEDPTNYPEARAAVLAYYAALKA
B3: design_602_0a1f3d3d-7d26-454b-9b34-ebe8ef9bc7d4_348_dldesign_0_cycle1_af2pred (protein)
chain: IDVKATADKFLKATEEAAKKDAELGKKTAKKAIYTLDVLGEADPEYKEYTDKKKEEIKKTLAELTAKQKAKE
B4: design_601_c3fd07b4-2f34-4ad8-bd4e-2749faf628eb_2023_dldesign_0_cycle1_af2pred (protein)
chain: MREEIIKAIKEAVKELKKLGKLAKEAKKKNPEIGKEAEKDAKKLQKELFEALSSENAVEKLKEVKEKTKKKIEEIKKKVEE
B5: design_602_0a1f3d3d-7d26-454b-9b34-ebe8ef9bc7d4_533_dldesign_0_cycle1_af2pred (protein)
chain: SLKEELAEKAEEKAKKAVEALKAYAKADPSKAEEMAAAAKKVKEAAERGKKGNVQEAGSAEVLAESALSAAEKKLKEL
B6: design_602_0a1f3d3d-7d26-454b-9b34-ebe8ef9bc7d4_487_dldesign_0_cycle1_af2pred (protein)
chain: EEEKRIEEAKKKAREAAEKAREYGKKIIKLGYDPKKAAELAQKAQEARAEAEALPEKAEEAAKKAKEAAEELEKLLKEAEA
B7: design_602_0a1f3d3d-7d26-454b-9b34-ebe8ef9bc7d4_418_dldesign_0_cycle1_af2pred (protein)
chain: SEEAKKLAEEAKKEMGNIRLDAYDKASEVNVEEAKKIFEEAKEKIEKIAKETAELVPEYAEEILKGGEKAMKALERAAKDIEKAE
B8: design_602_0a1f3d3d-7d26-454b-9b34-ebe8ef9bc7d4_1202_dldesign_0_cycle1_af2pred (protein)
chain: DEVEKILKEALEKMEEYKKKALEEAAKKDPETSKKLTELIEKRFEKREKELKEEMKKNKNDPEKAKRIGFHAVARAEITYEQAKLA
B9: design_602_0a1f3d3d-7d26-454b-9b34-ebe8ef9bc7d4_881_dldesign_0_cycle1_af2pred (protein)
chain: EKEKAAKKIAELMDKAYDLISDGGEAEIKKGKELAKEAVKLGKEAGPELAKKAEKGLRALERLAEETEKALKK
B10: design_601_c3fd07b4-2f34-4ad8-bd4e-2749faf628eb_1955_dldesign_0_cycle1_af2pred (protein)
chain: MEQEKKDEELLKKVKELGKEATEKSLEDPEKAKEYRKKLIEEAKKAAAEASPEYAKKIAEEAQKAQEEITEAQVEGEKKKK
B11: design_602_0a1f3d3d-7d26-454b-9b34-ebe8ef9bc7d4_19_dldesign_0_cycle1_af2pred (protein)
chain: MEEEEELKKKKEELLKLKKKLEEAYDIAAELAAKNPEYLDEVLEKYREGLRYLKLGGENPENYEEYYEKAKEKLKEIEEIAKKLK
B12: design_601_c3fd07b4-2f34-4ad8-bd4e-2749faf628eb_2200_dldesign_0_cycle1_af2pred (protein)
chain: SSEYSKKLAEDLKTFVKNIRDIAKESGDPAVVEQAKAVMAAFVTSEEAGVAAAKKLEAYTKETTNPALAAKAATAYDALKNIADG
B13: design_602_0a1f3d3d-7d26-454b-9b34-ebe8ef9bc7d4_127_dldesign_0_cycle1_af2pred (protein)
chain: AEEERRKALAKKRAERAKALAVEAKKEGNEEAAKYYEKAAELYAKAAEAPPEERGKLVDEAVEYYGEGELEKIKFK
B14: design_601_c3fd07b4-2f34-4ad8-bd4e-2749faf628eb_1485_dldesign_0_cycle1_af2pred (protein)
chain: GYKERAKKEIEEAKKNLEKAKADPSTAVSLLTDAIAHANAAKSLAEKLEKTDPETGKELIEEAKEIREEAKKVLAERNAA
B15: design_602_0a1f3d3d-7d26-454b-9b34-ebe8ef9bc7d4_299_dldesign_0_cycle1_af2pred (protein)
chain: EIGKIVDEALEKILELQAEAKKAGKEAAKEVDKVRKEMIKEAKKMAKEGKSAEEVKKFAEEKVEEAKKIAEEAKKK
B16: design_601_c3fd07b4-2f34-4ad8-bd4e-2749faf628eb_2299_dldesign_0_cycle1_af2pred (protein)
chain: MEAKEKAEKAIKRAKEIGEKLIKKVAFNPEAAEKVKKLTEEAIEAIKKDPEEGIKKGAEILQKAREYAAEVLAKN
B17: design_602_0a1f3d3d-7d26-454b-9b34-ebe8ef9bc7d4_268_dldesign_0_cycle1_af2pred (protein)
chain: VEEKAKKYIEEAKKKAKEMKELGKKNPAAKENYDAAAKVWETAAKEIEKDPSKAEEYEKKAKKTIAVLLDAANAEL
B18: design_601_c3fd07b4-2f34-4ad8-bd4e-2749faf628eb_1838_dldesign_0_cycle1_af2pred (protein)
chain: SMAEEILKEFLELAKVMAEDPEKGAKLFAEKVKELDPSIYPFAEAAAKKAAEEGAPLEELERAARAFANVVTT
B19: design_602_0a1f3d3d-7d26-454b-9b34-ebe8ef9bc7d4_1205_dldesign_0_cycle1_af2pred (protein)
chain: LKERIEKLKEEGKKLEEEAEEMKDKDASAKLYQLAHAALAAAKRAEEALKAGNKEEAEKYLKIGEEAVKKGKEILKKGKA
B20: design_602_0a1f3d3d-7d26-454b-9b34-ebe8ef9bc7d4_595_dldesign_0_cycle1_af2pred (protein)
chain: AAAVKAKMQAIAAAAKDAAKRAKEVAEKTGSTEAEADAVRAQHLSDAATINANGTQAQADAAQARLDVLKARAEKLEKEAKE
B21: design_601_c3fd07b4-2f34-4ad8-bd4e-2749faf628eb_1863_dldesign_0_cycle1_af2pred (protein)
chain: SEYEKELAKAEAFVKEALKKSKEEFIAETKKLFEEGSPVYQSALMRALTKAAKEYKDDPEKQKKALDARDTIVD
B22: design_601_c3fd07b4-2f34-4ad8-bd4e-2749faf628eb_1497_dldesign_0_cycle1_af2pred (protein)
chain: SMEEEEQRRRAIEELKRLMELADKSPSEIAKATREAVAATPLYAERIRKVGTAMMFNPEEGKKLAEEAIKELE
B23: design_602_0a1f3d3d-7d26-454b-9b34-ebe8ef9bc7d4_204_dldesign_0_cycle1_af2pred (protein)
chain: SEEEKKKELLEKTEENKKYLEELRKKYEADPSYKVEAATAEAGVKAAEEAKGENFEEAAEKAQKAYNTFKRMEEAEEEAKKRA
B24: design_602_0a1f3d3d-7d26-454b-9b34-ebe8ef9bc7d4_766_dldesign_0_cycle1_af2pred (protein)
chain: GELEALAERAAELVLDPEKAEEGVALVVERLRALTDPAEIARLVQLVQQALAEAAAKNPEKAAQLRAAAKRVVEAAREIVAEKAAAA
B25: design_602_0a1f3d3d-7d26-454b-9b34-ebe8ef9bc7d4_227_dldesign_0_cycle1_af2pred (protein)
chain: GAAAKAEAAKLAHESNEAKAEAVAHPEKAAEEAKKIKERLKELEKKAKEAPAEVAKYYAKAAKIAKKNLEEAKKVAEEAKA
B26: design_602_0a1f3d3d-7d26-454b-9b34-ebe8ef9bc7d4_576_dldesign_0_cycle1_af2pred (protein)
chain: AEAEKQAALAEASQLLLEANSFAKWVSEYAKELGQEDIAKKAEEAGKEYTKKAKAYIKAGKAEEAKKEAEKLLEEAEKLYKEAKEKA
B27: design_601_c3fd07b4-2f34-4ad8-bd4e-2749faf628eb_2458_dldesign_0_cycle1_af2pred (protein)
chain: MEKAKEEALKLIKELLEATKLPKGKASQIALELAAEADWLAKKSSPEAAELFNALAEAARAVVKDKEKGKELAKKVKEKVEK
B28: design_601_c3fd07b4-2f34-4ad8-bd4e-2749faf628eb_1417_dldesign_0_cycle1_af2pred (protein)
chain: EEEKLKEAAKRLHEAREKTNEAEQKLKLEGKKNAEELKKELEAAAKVAKAVAEEVKANPEYAKIAETLAKRAEKAAQEA
B29: design_601_c3fd07b4-2f34-4ad8-bd4e-2749faf628eb_2221_dldesign_0_cycle1_af2pred (protein)
chain: GAAEEAKKALKEAKERIEKVATPETKEFHEKLKEEMEKKVKELMAGDPVEGAKAAAKAAAAYAQEAYEASAEARAKEIIKK
B30: design_602_0a1f3d3d-7d26-454b-9b34-ebe8ef9bc7d4_1060_dldesign_0_cycle1_af2pred (protein)
chain: GEEKEKKVEEIEKKAKEEAKKYAEEIAKALKDPEKMKKIATEATDKLLEMAEEMVETDKKAGKKAAEMIREGLRIMKETYEKERKKA
B31: design_602_0a1f3d3d-7d26-454b-9b34-ebe8ef9bc7d4_194_dldesign_0_cycle1_af2pred (protein)
chain: AVEAAIEALEELAKKAPPELAEYLKRTAEAAKKAGEKVLRYAVRAAAYATIALEGSPEVAAEAIKKAKEQAEKAEKIAKE
B32: design_601_c3fd07b4-2f34-4ad8-bd4e-2749faf628eb_1953_dldesign_0_cycle1_af2pred (protein)
chain: AVAAKAQAALDRTAALREKHPEAKEYLDKAEEEAKKALADPANAAEYLKKAANYLQEAYQEASEYEFKKK
B33: design_601_c3fd07b4-2f34-4ad8-bd4e-2749faf628eb_1384_dldesign_0_cycle1_af2pred (protein)
chain: SKIELLKKAAEYVEEAAKLAKEGGRVSDVIKLLQKAYELAKKAGDEETAKLIKEAAFAVPDPEKAYKLLKEAAERLKEKAKKLE
B34: design_602_0a1f3d3d-7d26-454b-9b34-ebe8ef9bc7d4_95_dldesign_0_cycle1_af2pred (protein)
chain: MEELAKKAEEVVEESGEALAKAPREKWPEISELRHESLRALREAGENPETREEHLKEGEKYLEEAKKLAEKGAKE
B35: design_601_c3fd07b4-2f34-4ad8-bd4e-2749faf628eb_2283_dldesign_0_cycle1_af2pred (protein)
chain: AAAEDEAKRALAKKKAEEAKKLAKEAVEGNAEKAEKAAKELEKILKELRALGKAASPAAKAALTAAAHTAAEAYAEAYSAAVVKKEKE
B36: design_602_0a1f3d3d-7d26-454b-9b34-ebe8ef9bc7d4_990_dldesign_0_cycle1_af2pred (protein)
chain: MDKDGIAYSIKAKHIAEAALILGEKSTPEMAEVFKEVAELAKEAAEAALKDAETGKKLLKEVLKKAREAKKKAEEAKKA
B37: design_602_0a1f3d3d-7d26-454b-9b34-ebe8ef9bc7d4_1230_dldesign_0_cycle1_af2pred (protein)
chain: AEAEKKAKEAVKLAEKYYEKAKELAKEAEKDPKLKEAAKKIKKDAEEIKKALEKGIKEGNEVEAAQTSKSLYRAAEAEYKRAKK
B38: design_602_0a1f3d3d-7d26-454b-9b34-ebe8ef9bc7d4_149_dldesign_0_cycle1_af2pred (protein)
chain: VVEKALKEMEKYIEKAKEEAIKINPKAKEYIEKRAKRIREEAKKGAEEAKKLYKEDPEKGKEKAKEALKKTKGLAESLIEHAKFSAK

This experiment deals with VTCN1, Q7Z7D3.
Chain of VTCN1, Q7Z7D3 (Q7Z7D3 whole entry): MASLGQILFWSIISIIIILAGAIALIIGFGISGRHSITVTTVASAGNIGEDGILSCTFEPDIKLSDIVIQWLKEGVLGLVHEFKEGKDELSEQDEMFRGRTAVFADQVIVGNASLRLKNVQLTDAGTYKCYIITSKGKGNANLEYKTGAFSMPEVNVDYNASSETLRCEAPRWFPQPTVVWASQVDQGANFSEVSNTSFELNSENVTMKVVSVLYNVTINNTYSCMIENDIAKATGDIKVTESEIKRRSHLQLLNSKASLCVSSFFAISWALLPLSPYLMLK
In the case of B1, the “binding in a display sort” value was “not found (inactive)”.

B2: the “binding in a display sort” value is “not found (inactive)”. The value for B3 was “not found (inactive)”; that for B4 was “not found (inactive)”; that for B5 was “not found (inactive)”. The entry for B6 is “not found (inactive)”; for B7 it is “not found (inactive)”; for B8 it is “not found (inactive)”. For B9, the “binding in a display sort” value was “not found (inactive)”.

With B10, the “binding in a display sort” value was “not found (inactive)”.

In the case of B11, the “binding in a display sort” value was “not found (inactive)”. The entry for B12 is “not found (inactive)”. Turning to B13, the “binding in a display sort” value is “not found (inactive)”. The value for B14 was “not found (inactive)”; that for B15 was “not found (inactive)”. The value for B16 was “not found (inactive)”; that for B17 was “not found (inactive)”; that for B18 was “not found (inactive)”. The entry for B19 is “not found (inactive)”; for B20 it is “not found (inactive)”. On to B21, for which the “binding in a display sort” value is “not found (inactive)”. The value for B22 was “binds (active)”; that for B23 was “not found (inactive)”. Consider B24, for which the “binding in a display sort” value is “not found (inactive)”. The value for B25 was “not found (inactive)”; that for B26 was “not found (inactive)”. The entry for B27 is “not found (inactive)”. The value for B28 was “not found (inactive)”. Turning to B29, the “binding in a display sort” value was “not found (inactive)”.

Consider B30, for which the “binding in a display sort” value was “not found (inactive)”.

B31: the “binding in a display sort” value was “not found (inactive)”. Take B32: the “binding in a display sort” value was “not found (inactive)”.

For B33, the “binding in a display sort” value is “not found (inactive)”. As to B34, the “binding in a display sort” value was “not found (inactive)”. For the molecule B35, the “binding in a display sort” value was “not found (inactive)”.

In the case of B36, the “binding in a display sort” value was “not found (inactive)”. The value for B37 was “not found (inactive)”; that for B38 was “not found (inactive)”.
